Screens from PubChem.
Sfp inh: Sfp phosphopantetheinyl transferase inhibition; AID 1490; actives 3.5% (n = 310,000); Biochemical Sfp PPTase activity, qHTS; Potency, µM, for inactives: largest response in the series, negative = inhibition, hits mostly inhibitors;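 also: the enzyme is Sfp with the accession as filed and its product quenches rhodamine fluorescence; 0% = enzyme reaction without inhibitor and -100% = no enzyme wells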
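Sfp 15 nM + cpd, 15 min RT; start w/ rhodamine-CoA 5 uM, BHQ-2-YbbR 12.5 uM (final); 50 mM Hepes pH 7.6, 10 mM MgCl2, 0.01% NP-40, 0.01% BSA; read 525/598 nm at 0 and 30 min.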
PLK1 PBD inh: PLK1 (human) polo-box domain binding inhibition; P53350; Plk1 PBD binding of FITC phosphopeptide, fluorescence polarization; actives 2.8% (n = 360,000); Potency, µM, inactives show max response, negative = inhibition, usual class: inhibitors; also: series mostly up to about 57 µM; nearly all actives have a fitted effect of over 65% in size
ALOX12 inh: ALOX12 (human) lipoxygenase inhibition; P18054; purified 12hLO, xylenol orange hydroperoxide absorbance; Potency, µM (top dose mostly 108 µM), without a hit: at the top dose activity change, negative = inhibition, actives largely listed as inhibitors; actives 1.1% (n = 580,000)
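Hydroperoxide product was detected by ferrous iron/xylenol orange as the 573 to 405 nm absorbance ratio. Arachidonic acid at 40 uM (final) was turned over for 30 min at room temperature by 150 nM human 12hLO, pH 7.0 Hepes buffer, after 15 min compound preincubation.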
VDR inh: vitamin D3 receptor (human) inhibition; Potency, µM, without a hit: max response, negative = inhibition, most hits filed as inhibitors; AID 504847; actives 0.93% (n = 400,000); VDR-SRC2-3 peptide fluorescence polarization, 2 h
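After 23 nl compound addition and a short centrifugation, plates sat for 2 hours at ambient temperature; polarization of fluorescence then indicated loss of VDR binding to peptide SRC2-3.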
Starred values were filed as active, the others as inactive; ? = inconclusive; nt = no result shown; [ ] = another dose, or the depositor's remark. In the library only some 4.2% were active in any assay of this set; here they are far more common. Calls follow the shape of the dose curve; as a rule, active = well fitted curve in the direction sought with a large enough effect; inconclusive = small, poorly fitted or top-dose-only effect, or another doubt; inactive = no such curve, though single readings can be large; an effect the other way counts as inactive or inconclusive. Unless noted, % is scaled to controls: 0 for no effect and ±100 for the full control effect; potency is read from the fitted curve at half-maximal effect.

SMILES	Sfp inh	PLK1 PBD inh	ALOX12 inh	VDR inh
Cc1ccc(C)c(NC(=S)c2nc3ccccc3s2)c1	?	8.4µM*	1%	9%
O=[N+]([O-])c1ccc(-c2c(-c3ccccc3)ncc3ccc(F)cc23)cc1	nt	0%	?	-14%
O=C(NN1CCOCC1)c1ccccc1F	7%	-12%	3%	-1%
COc1ccc(C(=O)Nc2sc3c(c2C(=O)NCc2ccco2)CCCC3)cc1OC	?	0%	0%[57.4 µM]	1%
O=C1CCN(C(=O)c2cccs2)CCCC(c2nc(-c3cccnc3)no2)CCN1 (centres undefined)	nt	nt	8%	nt
Cc1cc(/C=C2\C(=N)N3C(SCc4ccccc4)=NSC3=NC2=O)c(C)n1Cc1ccccc1	-6%	-25%	-8%	20%
O=C(c1ccc(Cl)cc1)N1CCCC(c2ccccc2)=N1	10%	-8%	-4%	9%
O=c1cc(N2CCc3ccccc32)[nH]c(=O)n1-c1ccccc1Cl	2%	-13%	-3%	-4%
Cc1c(Nc2cc(Cl)c3nonc3c2[N+](=O)[O-])c(=O)n(-c2ccccc2)n1C	?	1.2µM*	?	?
COc1ccc(-c2coc3c(C(=O)NCc4cccs4)cccc23)c(C)c1	nt	-7%	-6%	nt
CCc1ccc([C@@H]2CC=C(C(=O)O)[C@H](c3cccc(Cl)c3)N2S(=O)(=O)c2ccc(C)cc2)cc1	nt	21µM*	?	-26%
Cc1ccc(-c2cc(C(=O)Nc3cccc(C#N)c3)c3ccccc3n2)o1	nt	nt	7.1µM*	nt
CCC(=O)NC(c1cccs1)c1ccc2cccnc2c1O (centres undefined)	?	3%	-30%	-5%
O=C(NCc1ccc(F)cc1)c1cccc2c1C(=O)N(Cc1cccnc1)C2	-3%	27µM*	-10%	-4%
C=CC[n+]1c(-c2ccc(OC)cc2)csc1NNC(=O)Nc1ccccc1	50µM*	-2%	?	-1%
CCC(=O)Nc1c2c(nn1-c1ccccc1C)CSC2	56µM*	-11%	-1%	4%
O=C(CSc1nncc2ccccc12)Nc1cccc(C(=O)O)c1	?	19µM*	-7%	-17%
NC(=O)c1cc(N2C(=O)C=CC2=O)ccc1Cl	8.9µM*	21µM*	nt	20µM*
CCOCCCNC(=O)c1nnn2cc(-c3ccccc3)[nH]c(=O)c12	nt	nt	18µM*	nt
CC1=C(CC(=O)c2ccc(Cl)cc2)C(=O)c2ccccc2C1=O	45µM*	?	?	-14%
COc1ccc(-c2sc3ccc(N4CCOCC4)cc3c2C#CCO)cc1	nt	0%	20µM*	-1%
S=c1[nH]nc(Nc2cccc3ccccc23)s1	40µM*	?	?	-20%
Cc1ccc(C(=O)N2CCN(c3nc4ccccc4n3C)CC2)cc1	9%	-2%	10%	19%
Cc1cccc(CS(=O)(=O)c2ncc(Cl)c(C(=O)Nc3nc4ccc(F)cc4s3)n2)c1	nt	nt	-14%	-23%
Cn1c2ccccc2c2ncn(Cc3ccco3)c(=O)c21	-2%	-2%	0%	-3%
SMILES	Sfp inh	PLK1 PBD inh	ALOX12 inh	VDR inh
CCCCc1nn2c(C)c(-c3ccc(OCC)cc3)nc2s1	nt	nt	-26%	7%
Cc1ccc2c(Cl)cc(Cl)c(O)c2n1	10%	-19%	?	-12%
O=C(Cc1ccc([N+](=O)[O-])cc1)N1N=C(c2ccncc2)CC1(O)C(F)(F)F (centres undefined)	11%	27µM*	-6%	?
CCOC(=O)C1(CC2CCCCO2)CCN(C(=O)Nc2ccc3c(c2)OCO3)CC1 (centres undefined)	3%	-9%	12%	6%
COc1cc(C[C@@H](C)[C@@H](C)Cc2ccc(O)c(OC)c2)ccc1O	nt	-3%	?	8%
FC(F)(F)c1ccccc1Cc1c(-c2cccc(Cl)c2)nc2ccc(Br)cn12	nt	4%	?	nt
Cc1nc(C)c(C(=O)N2CCCCCCNC(=O)CC2)s1	nt	nt	64%	nt
Cc1ccc(C)c(C(=O)CN2C(=O)c3ccccc3C2=O)c1	8%	-9%	0%	13%
COc1ccc(S(=O)(=O)N2CCC(C(N)=O)(N3CCCCC3)CC2)cc1OC	-28%	-4%	-2%	-20%
O=[N+]([O-])c1cc(Cl)cc(/C=N/NC(=S)Nc2ccc(S(=O)(=O)N3CCOCC3)cc2)c1O	?	17µM*	?	-13%
c1ccc(C(c2ccccc2)N2CCN(Cc3nc(-c4cnccn4)no3)CC2)cc1	18%	2%	0%	-6%
Cc1ccc(C(=O)Oc2ccc(/C=C3\C(=N)N4N=C(N5CCOCC5)SC4=NC3=O)cc2)cc1	-23%	27µM*	18%	-27%
COc1ccc(/C=C/C(=O)NC(=S)N2CCSCC2)cc1	9%	-20%	-8%	-14%
